# According to PMC7862700, “An all-to-all approach to the identification of sequence-specific readers for epigenetic DNA modifications on cytosine”:
# Legend:
# Assay in all cases: DAPPL (digital affinity profiling via proximity ligation, sequencing); 10 mM Tris-HCl pH 7.5, 50 mM NaCl, 1 mM DTT, 4% glycerol, room temperature, 30 min; GST-TFs on glutathione beads, 16-mer random dsDNA library, 0.1% formaldehyde crosslink after washing; high values mean tight binding
# FEV = biological target: T1, FEV (Homo sapiens, UniProt Q99581 1-238); details: protein: recombinant; tags: N-terminal GST; dsDNA, one strand shown
# T1 sequence: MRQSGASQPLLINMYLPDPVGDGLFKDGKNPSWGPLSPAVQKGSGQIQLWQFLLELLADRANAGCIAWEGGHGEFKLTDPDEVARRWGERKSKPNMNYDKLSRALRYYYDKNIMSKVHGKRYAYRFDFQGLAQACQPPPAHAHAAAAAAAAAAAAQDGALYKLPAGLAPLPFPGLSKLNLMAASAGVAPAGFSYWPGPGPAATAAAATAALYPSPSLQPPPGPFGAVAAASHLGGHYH
# Method in brief: (§1)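 Human transcription factors fused to GST were expressed in yeast, captured on glutathione beads, given DNA barcodes and pooled with a GST-only negative control. Pools were incubated with 200 nmole of a 16-mer random double-stranded DNA library in Tris/NaCl/DTT/glycerol buffer at room temperature for 30 min. They were then washed, crosslinked with 0.1% formaldehyde, proximity-ligated (BsaI/T4 ligase, 1 h, 37 °C), PCR-amplified and sequenced on an Illumina NextSeq500. Binding signal is each 6-mer's read frequency for a factor divided by its frequency for the GST control.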
# ETV5 = ETV5 (Homo sapiens, UniProt P41161 1-510); details: protein: recombinant; tags: N-terminal GST; dsDNA, one strand shown
# Method in brief: as §1
# HSF1 = HSF1 (Homo sapiens, UniProt Q00613 1-529); details: protein: recombinant; tags: N-terminal GST; chain copies: 3; dsDNA, one strand shown
# Method in brief: as §1
# SPIC = biological target: T2, SPIC (Homo sapiens, UniProt Q8N5J4 1-248); details: protein: recombinant; tags: N-terminal GST; dsDNA, one strand shown
# T2 sequence: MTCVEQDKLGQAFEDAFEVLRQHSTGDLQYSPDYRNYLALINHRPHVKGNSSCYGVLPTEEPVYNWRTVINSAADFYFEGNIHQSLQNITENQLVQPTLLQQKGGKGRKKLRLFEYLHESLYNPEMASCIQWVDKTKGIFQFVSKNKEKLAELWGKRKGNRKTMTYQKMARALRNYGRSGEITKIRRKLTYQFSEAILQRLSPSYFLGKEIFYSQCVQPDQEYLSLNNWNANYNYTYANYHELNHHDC
# Method in brief: as §1
# ELF4 = ELF4 (Homo sapiens, UniProt Q99607 1-663); details: protein: recombinant; tags: N-terminal GST; dsDNA, one strand shown
# Method in brief: as §1
# ELK4 = biological target: T3, ELK4 (Homo sapiens, UniProt P28324-2 1-405); details: protein: recombinant; tags: N-terminal GST; dsDNA, one strand shown
# T3 sequence: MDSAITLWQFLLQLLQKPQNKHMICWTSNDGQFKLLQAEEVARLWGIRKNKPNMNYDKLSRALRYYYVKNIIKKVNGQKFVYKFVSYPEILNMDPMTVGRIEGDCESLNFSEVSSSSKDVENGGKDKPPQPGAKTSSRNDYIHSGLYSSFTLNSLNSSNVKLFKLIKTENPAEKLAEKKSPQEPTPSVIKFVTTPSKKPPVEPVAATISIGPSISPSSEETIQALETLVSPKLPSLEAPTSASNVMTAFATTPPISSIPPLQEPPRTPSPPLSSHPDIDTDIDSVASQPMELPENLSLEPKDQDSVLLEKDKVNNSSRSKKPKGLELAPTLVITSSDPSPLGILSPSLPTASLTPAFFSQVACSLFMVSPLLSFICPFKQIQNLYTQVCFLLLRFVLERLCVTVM
# Method in brief: as §1
# ETV2 = biological target: T4, ETV2 (Homo sapiens, UniProt O00321 1-342); details: protein: recombinant; tags: N-terminal GST; dsDNA, one strand shown
# T4 sequence: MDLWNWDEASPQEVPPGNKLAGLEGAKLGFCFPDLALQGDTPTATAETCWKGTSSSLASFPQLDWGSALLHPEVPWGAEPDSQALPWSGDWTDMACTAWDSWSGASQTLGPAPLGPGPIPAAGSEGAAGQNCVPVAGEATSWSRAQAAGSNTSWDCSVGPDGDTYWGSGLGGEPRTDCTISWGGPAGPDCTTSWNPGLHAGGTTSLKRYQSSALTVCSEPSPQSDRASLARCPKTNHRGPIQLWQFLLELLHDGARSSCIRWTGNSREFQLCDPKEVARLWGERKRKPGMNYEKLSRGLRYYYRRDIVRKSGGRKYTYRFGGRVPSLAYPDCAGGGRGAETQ
# Method in brief: as §1
# ELF3 = biological target: T5, ELF3 (Homo sapiens, UniProt P78545 1-371); details: protein: recombinant; tags: N-terminal GST; dsDNA, one strand shown
# T5 sequence: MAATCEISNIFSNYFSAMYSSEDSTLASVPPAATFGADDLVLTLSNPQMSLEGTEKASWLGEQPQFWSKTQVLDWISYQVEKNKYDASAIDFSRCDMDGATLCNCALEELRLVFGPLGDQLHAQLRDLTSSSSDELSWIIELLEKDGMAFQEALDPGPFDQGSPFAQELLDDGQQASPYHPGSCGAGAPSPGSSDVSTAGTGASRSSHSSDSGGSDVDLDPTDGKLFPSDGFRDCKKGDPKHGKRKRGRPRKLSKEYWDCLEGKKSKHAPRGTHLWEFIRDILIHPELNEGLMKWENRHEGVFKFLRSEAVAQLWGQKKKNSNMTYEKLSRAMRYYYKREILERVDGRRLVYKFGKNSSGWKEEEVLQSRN
# Method in brief: as §1
# CRX = CRX (Homo sapiens, UniProt O43186 1-299); details: protein: recombinant; tags: N-terminal GST; dsDNA, one strand shown
# Method in brief: as §1
# ETV1 = ETV1 (Homo sapiens, UniProt P50549 1-477); details: protein: recombinant; tags: N-terminal GST; dsDNA, one strand shown
# Method in brief: as §1
# ERF = biological target: T6, ERF (Homo sapiens, UniProt P50548 1-548); details: protein: recombinant; tags: N-terminal GST; dsDNA, one strand shown
# T6 sequence: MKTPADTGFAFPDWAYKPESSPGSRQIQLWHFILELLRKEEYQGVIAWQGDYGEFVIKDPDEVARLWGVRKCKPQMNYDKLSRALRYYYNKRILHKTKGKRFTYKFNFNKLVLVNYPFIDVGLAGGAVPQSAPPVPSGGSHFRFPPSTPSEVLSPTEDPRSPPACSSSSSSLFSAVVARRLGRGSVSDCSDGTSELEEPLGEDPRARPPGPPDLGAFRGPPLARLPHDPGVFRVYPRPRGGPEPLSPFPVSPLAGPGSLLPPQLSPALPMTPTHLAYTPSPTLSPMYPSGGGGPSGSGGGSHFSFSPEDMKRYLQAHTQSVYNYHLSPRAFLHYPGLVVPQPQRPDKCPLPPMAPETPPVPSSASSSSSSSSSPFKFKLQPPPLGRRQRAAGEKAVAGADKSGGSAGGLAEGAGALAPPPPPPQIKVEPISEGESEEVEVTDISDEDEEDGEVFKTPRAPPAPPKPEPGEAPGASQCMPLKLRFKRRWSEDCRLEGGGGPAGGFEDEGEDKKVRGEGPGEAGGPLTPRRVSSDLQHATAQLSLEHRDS
# Method in brief: as §1
# ETV3L = biological target: T7, ETV3L (Homo sapiens, UniProt Q6ZN32 1-361); details: protein: recombinant; tags: N-terminal GST; dsDNA, one strand shown
# T7 sequence: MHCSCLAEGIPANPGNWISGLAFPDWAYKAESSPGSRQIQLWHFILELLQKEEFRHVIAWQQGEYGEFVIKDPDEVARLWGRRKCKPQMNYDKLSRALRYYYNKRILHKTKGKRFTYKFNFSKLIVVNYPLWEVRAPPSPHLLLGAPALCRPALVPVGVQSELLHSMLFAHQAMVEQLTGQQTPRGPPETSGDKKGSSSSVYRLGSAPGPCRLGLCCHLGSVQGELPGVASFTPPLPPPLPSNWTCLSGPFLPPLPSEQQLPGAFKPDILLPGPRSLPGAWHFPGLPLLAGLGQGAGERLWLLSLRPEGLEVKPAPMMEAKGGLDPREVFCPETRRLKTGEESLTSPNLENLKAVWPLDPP
# Method in brief: as §1
# ETS2 = biological target: T8, ETS2 (Homo sapiens, UniProt P15036 1-469); details: protein: recombinant; tags: N-terminal GST; dsDNA, one strand shown
# T8 sequence: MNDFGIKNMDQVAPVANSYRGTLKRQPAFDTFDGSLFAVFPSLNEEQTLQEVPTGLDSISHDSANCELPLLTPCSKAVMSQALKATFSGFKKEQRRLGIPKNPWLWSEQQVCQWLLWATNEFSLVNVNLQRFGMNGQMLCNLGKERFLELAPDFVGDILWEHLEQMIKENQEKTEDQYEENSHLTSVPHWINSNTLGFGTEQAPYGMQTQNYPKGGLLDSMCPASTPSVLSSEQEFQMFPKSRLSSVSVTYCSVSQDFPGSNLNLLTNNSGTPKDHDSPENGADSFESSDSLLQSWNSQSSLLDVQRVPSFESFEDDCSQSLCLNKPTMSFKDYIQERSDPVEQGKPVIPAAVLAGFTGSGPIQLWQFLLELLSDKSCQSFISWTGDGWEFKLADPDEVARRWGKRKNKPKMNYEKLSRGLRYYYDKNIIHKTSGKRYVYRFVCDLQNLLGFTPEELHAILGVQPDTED
# Method in brief: as §1
# SPDEF = biological target: T9, SPDEF (Homo sapiens, UniProt O95238 1-335); details: protein: recombinant; tags: N-terminal GST; dsDNA, one strand shown
# T9 sequence: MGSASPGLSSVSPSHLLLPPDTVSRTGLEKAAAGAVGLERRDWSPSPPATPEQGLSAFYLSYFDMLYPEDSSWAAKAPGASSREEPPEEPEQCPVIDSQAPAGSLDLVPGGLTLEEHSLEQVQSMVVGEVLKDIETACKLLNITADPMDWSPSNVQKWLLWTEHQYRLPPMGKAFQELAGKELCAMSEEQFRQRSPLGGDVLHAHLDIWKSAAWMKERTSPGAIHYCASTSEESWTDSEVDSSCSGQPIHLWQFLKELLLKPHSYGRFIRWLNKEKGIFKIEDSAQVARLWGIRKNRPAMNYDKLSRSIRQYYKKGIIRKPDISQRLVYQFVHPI
# Method in brief: as §1
# ETV7 = biological target: T10, ETV7 (Homo sapiens, UniProt Q9Y603 1-341); details: protein: recombinant; tags: N-terminal GST; dsDNA, one strand shown
# T10 sequence: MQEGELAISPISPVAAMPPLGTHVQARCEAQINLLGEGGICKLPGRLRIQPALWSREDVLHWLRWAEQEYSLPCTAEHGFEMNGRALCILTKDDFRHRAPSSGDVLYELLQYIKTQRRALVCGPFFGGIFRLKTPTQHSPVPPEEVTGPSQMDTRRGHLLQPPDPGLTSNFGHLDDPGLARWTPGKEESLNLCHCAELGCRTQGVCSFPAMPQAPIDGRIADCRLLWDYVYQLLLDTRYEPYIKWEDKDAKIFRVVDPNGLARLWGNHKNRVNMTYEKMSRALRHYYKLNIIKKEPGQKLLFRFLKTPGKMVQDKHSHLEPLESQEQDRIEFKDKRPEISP
# Method in brief: as §1
# ELF5 = biological target: T11, ELF5 (Homo sapiens, UniProt Q9UKW6-2 1-255); details: protein: recombinant; tags: N-terminal GST; dsDNA, one strand shown
# T11 sequence: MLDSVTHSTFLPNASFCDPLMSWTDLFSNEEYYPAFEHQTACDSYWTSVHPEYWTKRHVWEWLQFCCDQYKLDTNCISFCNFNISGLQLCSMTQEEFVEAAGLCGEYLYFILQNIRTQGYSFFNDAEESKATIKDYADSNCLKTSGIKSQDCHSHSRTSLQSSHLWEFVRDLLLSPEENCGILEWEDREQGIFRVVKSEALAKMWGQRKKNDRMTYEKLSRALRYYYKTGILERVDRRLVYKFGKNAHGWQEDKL
# Method in brief: as §1
# ETV3 = biological target: T12, ETV3 (Homo sapiens, UniProt P41162-2 1-143); details: protein: recombinant; tags: N-terminal GST; dsDNA, one strand shown
# T12 sequence: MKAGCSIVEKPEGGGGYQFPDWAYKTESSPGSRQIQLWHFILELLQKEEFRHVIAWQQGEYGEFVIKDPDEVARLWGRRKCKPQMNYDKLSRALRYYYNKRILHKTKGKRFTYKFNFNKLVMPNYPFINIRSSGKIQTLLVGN
# Method in brief: as §1
# ETV6 = ETV6 (Homo sapiens, UniProt P41212 1-452); details: protein: recombinant; tags: N-terminal GST; dsDNA, one strand shown
# Method in brief: as §1
# ELF4, sequence (Q99607 whole entry): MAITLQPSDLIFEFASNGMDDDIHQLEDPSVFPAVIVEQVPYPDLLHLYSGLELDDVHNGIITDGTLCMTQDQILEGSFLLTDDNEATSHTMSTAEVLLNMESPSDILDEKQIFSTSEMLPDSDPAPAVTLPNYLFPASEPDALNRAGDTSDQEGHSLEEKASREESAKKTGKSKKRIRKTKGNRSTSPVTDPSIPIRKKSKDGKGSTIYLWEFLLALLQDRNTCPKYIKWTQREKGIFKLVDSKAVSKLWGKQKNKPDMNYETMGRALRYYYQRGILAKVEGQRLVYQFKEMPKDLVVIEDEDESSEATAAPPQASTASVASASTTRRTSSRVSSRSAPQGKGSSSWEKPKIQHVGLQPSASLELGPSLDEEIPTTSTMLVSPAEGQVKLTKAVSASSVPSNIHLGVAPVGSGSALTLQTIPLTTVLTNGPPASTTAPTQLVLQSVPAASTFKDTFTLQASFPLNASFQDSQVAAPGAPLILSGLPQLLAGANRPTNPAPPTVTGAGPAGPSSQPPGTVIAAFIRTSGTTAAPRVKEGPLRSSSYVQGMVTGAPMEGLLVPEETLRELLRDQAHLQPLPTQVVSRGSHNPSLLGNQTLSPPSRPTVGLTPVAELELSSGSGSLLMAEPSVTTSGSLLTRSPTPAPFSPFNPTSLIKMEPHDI
# CRX, sequence (O43186 whole entry): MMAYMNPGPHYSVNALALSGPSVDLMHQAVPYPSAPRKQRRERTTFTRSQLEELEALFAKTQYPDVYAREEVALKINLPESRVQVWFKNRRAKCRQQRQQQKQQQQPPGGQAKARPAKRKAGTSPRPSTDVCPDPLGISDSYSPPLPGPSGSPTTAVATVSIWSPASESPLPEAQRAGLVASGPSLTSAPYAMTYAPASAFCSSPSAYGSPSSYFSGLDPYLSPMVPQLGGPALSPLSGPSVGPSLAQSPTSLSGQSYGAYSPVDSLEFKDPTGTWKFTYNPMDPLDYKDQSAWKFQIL
# ETV5, sequence (P41161 whole entry): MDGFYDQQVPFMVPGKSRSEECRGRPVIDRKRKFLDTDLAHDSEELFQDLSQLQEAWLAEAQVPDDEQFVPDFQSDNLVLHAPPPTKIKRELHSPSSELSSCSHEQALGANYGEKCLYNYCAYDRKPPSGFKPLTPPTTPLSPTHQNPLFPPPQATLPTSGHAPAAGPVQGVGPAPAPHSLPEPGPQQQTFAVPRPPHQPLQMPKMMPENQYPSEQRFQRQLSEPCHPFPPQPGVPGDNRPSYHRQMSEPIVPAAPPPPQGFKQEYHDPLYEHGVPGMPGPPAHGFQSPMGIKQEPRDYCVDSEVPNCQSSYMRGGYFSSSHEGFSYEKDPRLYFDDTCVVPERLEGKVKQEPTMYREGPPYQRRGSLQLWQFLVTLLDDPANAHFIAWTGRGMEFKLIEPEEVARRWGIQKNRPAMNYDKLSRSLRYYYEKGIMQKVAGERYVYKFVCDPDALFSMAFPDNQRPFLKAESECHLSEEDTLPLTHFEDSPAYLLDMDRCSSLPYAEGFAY
# ETV1, sequence (P50549 whole entry): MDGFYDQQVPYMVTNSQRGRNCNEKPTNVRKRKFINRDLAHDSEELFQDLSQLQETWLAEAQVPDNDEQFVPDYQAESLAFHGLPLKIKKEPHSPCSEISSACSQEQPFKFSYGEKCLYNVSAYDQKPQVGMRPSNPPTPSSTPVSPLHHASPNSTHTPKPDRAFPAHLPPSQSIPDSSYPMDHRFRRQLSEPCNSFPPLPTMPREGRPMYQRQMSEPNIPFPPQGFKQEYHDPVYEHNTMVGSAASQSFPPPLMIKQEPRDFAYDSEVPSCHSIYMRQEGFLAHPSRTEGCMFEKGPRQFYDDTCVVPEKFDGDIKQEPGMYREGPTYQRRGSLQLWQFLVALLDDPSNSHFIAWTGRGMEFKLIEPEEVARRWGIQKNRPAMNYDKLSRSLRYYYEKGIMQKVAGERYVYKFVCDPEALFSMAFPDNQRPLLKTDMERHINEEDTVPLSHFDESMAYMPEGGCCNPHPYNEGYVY
# HSF1, sequence (Q00613 whole entry): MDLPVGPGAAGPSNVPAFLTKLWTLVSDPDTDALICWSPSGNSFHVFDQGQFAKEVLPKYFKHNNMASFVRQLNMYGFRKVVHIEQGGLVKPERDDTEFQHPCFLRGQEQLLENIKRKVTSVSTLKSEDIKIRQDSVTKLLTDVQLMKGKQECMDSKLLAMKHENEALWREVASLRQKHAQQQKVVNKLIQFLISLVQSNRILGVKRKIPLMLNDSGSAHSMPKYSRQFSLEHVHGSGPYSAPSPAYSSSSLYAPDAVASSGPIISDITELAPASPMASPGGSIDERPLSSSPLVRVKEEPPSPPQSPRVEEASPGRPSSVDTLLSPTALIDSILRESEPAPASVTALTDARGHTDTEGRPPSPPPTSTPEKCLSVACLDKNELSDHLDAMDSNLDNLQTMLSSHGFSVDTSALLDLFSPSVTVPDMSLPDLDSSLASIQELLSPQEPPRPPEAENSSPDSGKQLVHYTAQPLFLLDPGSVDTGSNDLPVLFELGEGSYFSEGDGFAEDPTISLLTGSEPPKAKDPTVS
# ETV6, sequence (P41212 whole entry): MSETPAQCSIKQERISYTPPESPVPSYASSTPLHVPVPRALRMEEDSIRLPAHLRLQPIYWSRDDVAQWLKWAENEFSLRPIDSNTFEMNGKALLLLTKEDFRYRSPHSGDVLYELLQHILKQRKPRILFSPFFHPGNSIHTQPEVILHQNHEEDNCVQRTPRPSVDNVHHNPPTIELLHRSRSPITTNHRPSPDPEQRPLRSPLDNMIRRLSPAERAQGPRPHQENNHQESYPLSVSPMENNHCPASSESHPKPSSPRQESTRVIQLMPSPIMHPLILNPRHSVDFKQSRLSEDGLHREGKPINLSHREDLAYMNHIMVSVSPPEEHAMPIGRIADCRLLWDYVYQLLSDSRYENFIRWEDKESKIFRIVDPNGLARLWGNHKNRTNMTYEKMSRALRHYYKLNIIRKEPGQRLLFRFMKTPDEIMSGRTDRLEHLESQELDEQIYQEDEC
sequence,measurement,setting,value
AAATCT,binding signal,FEV,"1.29 fold enrichment (6-mer frequency, TF over GST control)"
same,binding signal,ETV5,"1.31 fold enrichment (6-mer frequency, TF over GST control)"
same,binding signal,HSF1,"1.75 fold enrichment (6-mer frequency, TF over GST control)"
same,binding signal,SPIC,"1.39 fold enrichment (6-mer frequency, TF over GST control)"
same,binding signal,ELF4,"1.34 fold enrichment (6-mer frequency, TF over GST control)"
same,binding signal,ELK4,"1.25 fold enrichment (6-mer frequency, TF over GST control)"
same,binding signal,ETV2,"1.24 fold enrichment (6-mer frequency, TF over GST control)"
same,binding signal,ELF3,"1.25 fold enrichment (6-mer frequency, TF over GST control)"
same,binding signal,CRX,"2.03 fold enrichment (6-mer frequency, TF over GST control)"
same,binding signal,ETV1,"1.35 fold enrichment (6-mer frequency, TF over GST control)"
same,binding signal,ERF,"1.3 fold enrichment (6-mer frequency, TF over GST control)"
same,binding signal,ETV3L,"1.32 fold enrichment (6-mer frequency, TF over GST control)"
same,binding signal,ETS2,"1.33 fold enrichment (6-mer frequency, TF over GST control)"
same,binding signal,SPDEF,"1.25 fold enrichment (6-mer frequency, TF over GST control)"
same,binding signal,ETV7,"1.16 fold enrichment (6-mer frequency, TF over GST control)"
same,binding signal,ELF5,"1.27 fold enrichment (6-mer frequency, TF over GST control)"
same,binding signal,ETV3,"1.19 fold enrichment (6-mer frequency, TF over GST control)"
same,binding signal,ETV6,"1.24 fold enrichment (6-mer frequency, TF over GST control)"
